Hits are enriched below; roughly 3.5% of the tested compounds scored in any of these assays.
BoNT-A LC inh2 = inhibitors of Botulinum neurotoxin A light chain protease; multiplex microsphere protease substrate cleavage, flow cytometry; inhibition, % at 10 µM; 360,000 tested, 0.17% active; AID 588499; note: plate controls were buffer without enzyme for full effect and enzyme alone for no effect
Anthrax LF inh2 = inhibitors of Bacillus anthracis lethal factor protease; P15917; multiplex microsphere protease cleavage assay, LF; inhibition, % at 10 µM; 360,000 tested, 0.12% active; AID 588501; note: plate controls were buffer without enzyme for full effect and enzyme alone for no effect
Target sequence (P15917 whole entry, looked up): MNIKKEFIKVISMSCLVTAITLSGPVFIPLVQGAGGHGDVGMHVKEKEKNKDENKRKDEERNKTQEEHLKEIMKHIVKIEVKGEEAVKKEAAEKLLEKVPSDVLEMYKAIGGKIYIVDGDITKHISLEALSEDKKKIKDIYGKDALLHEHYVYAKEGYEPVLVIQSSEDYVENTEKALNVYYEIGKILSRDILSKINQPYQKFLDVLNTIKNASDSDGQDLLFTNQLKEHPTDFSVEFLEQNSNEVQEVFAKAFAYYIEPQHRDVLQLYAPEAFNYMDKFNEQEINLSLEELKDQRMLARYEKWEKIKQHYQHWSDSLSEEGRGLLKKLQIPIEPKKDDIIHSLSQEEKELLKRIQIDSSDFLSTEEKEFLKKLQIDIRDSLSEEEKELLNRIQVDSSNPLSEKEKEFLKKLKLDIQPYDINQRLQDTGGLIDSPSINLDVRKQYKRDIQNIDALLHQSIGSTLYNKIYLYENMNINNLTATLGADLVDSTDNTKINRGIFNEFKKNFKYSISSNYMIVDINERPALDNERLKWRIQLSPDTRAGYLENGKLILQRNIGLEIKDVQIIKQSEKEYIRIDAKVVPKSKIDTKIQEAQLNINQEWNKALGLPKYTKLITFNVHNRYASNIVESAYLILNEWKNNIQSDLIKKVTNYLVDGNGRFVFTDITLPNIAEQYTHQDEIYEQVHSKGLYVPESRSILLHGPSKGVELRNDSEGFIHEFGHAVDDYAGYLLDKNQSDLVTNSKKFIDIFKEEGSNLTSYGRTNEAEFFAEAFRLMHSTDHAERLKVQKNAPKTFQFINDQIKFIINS
BoNT-F LC inh = inhibitors of Botulinum neurotoxin F light chain protease | Multiplex microsphere protease cleavage assay, flow cytometry | inhibition, % at 10 µM | 360,000 tested, 0.22% active; in the data active = inhibition above about 35%, passing the limit was not always enough; inconclusive = no clear call, values can overlap the other calls; note: plate controls were buffer without enzyme for full effect and enzyme alone for no effect
Autofluor counter = flagged as autofluorescent in microsphere protease counterscreen; compound autofluorescence counterscreen, microsphere flow cytometry; active compounds read high; fluorescence intensity (no concentration beside the values); 360,000 tested, 3.1% active; AID 624483; in the data active = fluorescence intensity above about 16000; inconclusive = no clear call, values can overlap the other calls
BJeLR lethal = BJeLR cell viability loss; BJeLR (HRASV12) viability, CellTiter-Glo ATP luminescence, 48 h; inhibition, % (test concentration not listed); 300,000 tested, 0.17% active; AID 1554; in the data active = inhibition above about 50%; inconclusive = no clear call, values can overlap the other calls
* marks the source's active call; other numbers are inactive results; ? = inconclusive; nt = not tested or not shown. Cut-off read from the data, not from the text of the source, unless noted: active = inhibition above about 30%; inconclusive = no clear call, values can overlap the other calls; inactive = below that.

SMILES | BoNT-A LC inh2 | Anthrax LF inh2 | BoNT-F LC inh | Autofluor counter | BJeLR lethal
COC(=O)c1cccc(NC(=O)c2ccc(S(=O)(=O)N3CCN(C)CC3)cc2)c1 | -4 | 0 | -10 | 23982* | 7
COc1ccc2oc3cc(NCCN(C)C)ccc3c(=O)c2c1 | 0 | -9 | -7 | 4448 | nt
COc1ccc(-n2c3c(cc(C(=O)N4CCCCC4)c2=O)C(=O)CC(C)(C)C3)cc1 | 0 | 0 | -4 | 3369 | -3
COC(=O)c1cc(N/C(N)=N/c2nc(C)cc(C)n2)cc(C(=O)OC)c1 | -1 | -6 | -2 | 3938 | nt
Cn1c(=O)n(C)c2cc(/C=C3/NC(=O)N(Cc4ccccc4)C3=O)ccc21 | 1 | -7 | 0 | 20142* | -17
O=[N+]([O-])c1cccc(C(=Nc2cccc(Cl)c2)NO)c1 | 1 | -2 | 7 | 8778 | 6
CCS(=O)(=O)N1Cc2ccccc2CC1C(=O)Nc1ccc(F)cc1 (stereo unspecified) | -1 | 1 | 2 | 4736 | -5
O=c1[nH]cnc2c1cnn2Cc1ccccc1 | ? | -3 | 2 | 21532* | nt
COC(=O)c1ccc(-c2n[nH]c(=O)c3ccccc23)cc1 | ? | -1 | 2 | 19671* | 0
CCCCn1ccnc1C(=O)c1cccc(S(=O)(=O)N2CC(C)CC(C)C2)c1 (stereo unspecified) | 0 | -8 | -4 | 16271* | -8
O=C1c2cnc3nc(SCc4ccccc4)nn3c2CC2c3ccccc3CCN12 (stereo unspecified) | 3 | 2 | 9 | 22144* | -2
O=C(O)c1ccc(CSc2nnc(Cc3ccccc3)o2)cc1 | -3 | -5 | -2 | 16912* | 6
COc1cc(CNc2ncn[nH]2)ccc1OCc1cccc(C)c1 | 0 | -6 | -6 | 5417 | -3
COc1ccccc1CCNC1CCCCCC1 | 0 | -1 | -16 | 2899 | 15
COc1ccc(Cl)cc1NC(=O)C1CCCO1 (stereo unspecified) | -1 | -6 | 2 | 4532 | 1
NC(=O)C1CCN(C(=O)c2cnn(-c3ccccc3)c2NC(=O)c2cccc(F)c2)CC1 | -7 | -10 | -15 | 3783 | -6
Cc1ccc(C(C)NC(=O)c2ccco2)cc1C (stereo unspecified) | -2 | -1 | -6 | 21456* | 9
O=[N+]([O-])c1cc(F)cc(F)c1Nc1cc(F)cc(F)c1 | 0 | 0 | -8 | 3107 | nt
O=C(CCC1CCCCC1)NNC(=O)NC12CC3CC(CC(C3)C1)C2 | ? | 0 | 0 | 23967* | -2
COc1cc(C)ccc1S(=O)(=O)NC(=O)C1(C)CCN1C(=O)C1(c2ccc(Cl)cc2)CCC1 (stereo unspecified) | 0 | 1 | 0 | 3584 | nt
COc1cc(C2=NOC(C(=O)N3CCOCC3)C2)cc(OC)c1OC (stereo unspecified) | ? | -2 | -6 | 24903* | nt
CN(C)S(=O)(=O)c1cccc(-c2cn3cc(Cl)ccc3n2)c1 | -2 | -2 | -1 | 17034* | -2
CCCCOc1ccc(-c2nnn(CC(=O)NCCc3c[nH]c4ccccc34)n2)cc1 | ? | -3 | -6 | 23887* | 5
CCOC(=O)N1CCN(C(=O)c2ccccc2NC(=O)c2ccc(OC)cc2)CC1 | -2 | -4 | -4 | 23728* | -5
COC(=O)c1c(NC(=O)C2CCC2)sc(C(=O)N(C)C)c1C | ? | 1 | -6 | 17349* | -21
SMILES | BoNT-A LC inh2 | Anthrax LF inh2 | BoNT-F LC inh | Autofluor counter | BJeLR lethal
Cn1nc(C2CC2)cc1NC(=O)C1(C)CCN1C(=O)Cc1ccc(-c2ccccc2)cc1 (stereo unspecified) | 0 | 3 | 0 | 3612 | nt
O=C(NC1CCCCC1)N1CCCC1 | 1 | -2 | 1 | 21923* | -8
CCOC(=O)CSc1ncc(OC)c(Sc2ccc(Cl)cc2)n1 | ? | -16 | 0 | 21505* | -1
C/C(=C\C(=O)c1ccccc1)Nc1ccc(N2CCOCC2)cc1 | -2 | -16 | -14 | 9633 | 1
COc1ccc(-c2csc(C(C)(NC(C)=O)c3ccccc3)n2)cn1 (stereo unspecified) | 0 | 1 | -6 | 3716 | nt
CCOc1ccc(CC2NCCc3cc(OCC)c(OCC)cc32)cc1OCC (stereo unspecified) | 0 | 0 | 0 | 4745 | 2
CCN1CCN(C(c2cccs2)C(C)NC(=O)CC(C)C)CC1 (stereo unspecified) | 0 | -2 | 9 | 9515 | -13
O=C(NCc1cccnc1)c1cc(C2CCCCN2C(=O)CCCc2ccccc2)on1 (stereo unspecified) | 0 | -6 | 4 | 3601 | nt
